The panel holds about 79,000 compounds, 15% with a hit somewhere; the sample as a whole holds those more often. Calls of active or inactive are those of the source. Rule as the data show it: active = growth inhibition above about 70%; inactive = the rest.
Tests used:
[1] = NCI Yeast Anticancer Drug Screen. Data for the wt1 strain (AID 149);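 also: 0% = growth of vehicle-treated wt1 cultures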; details: S. cerevisiae wt1 strain (SPY 50644) growth inhibition, active compounds read high
How it was run: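 Growth inhibition read against vehicle controls after compound exposure of the wt1 yeast strain.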

[2] = NCI Yeast Anticancer Drug Screen. Data for the rad50EPP+ strain (AID 151);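 also: 0% = growth of vehicle-treated control cultures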; details: S. cerevisiae rad50 mutant strain, active compounds read high
How it was run: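 Genetically defined yeast (rad50EPP+, DNA damage repair alteration) is grown with compound, and inhibition of growth is expressed relative to vehicle-treated controls.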

[3] = NCI Yeast Anticancer Drug Screen. Data for the mgt1 strain (AID 153); details: S. cerevisiae mgt1 mutant growth inhibition, active compounds read high
How it was run: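 In the mgt1 strain, test compounds were added and growth inhibition was determined relative to vehicle-treated controls.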

[4] = NCI Yeast Anticancer Drug Screen. Data for the rad50 strain (AID 155);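 also: 0% = growth of vehicle-only cultures of the same strain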; details: S. cerevisiae rad50 strain growth inhibition, active compounds read high
How it was run: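 Readout: growth inhibition relative to vehicle-treated cultures. Compound exposure was carried out in a genetically defined yeast strain deficient in DNA damage repair.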

[5] = NCI Yeast Anticancer Drug Screen. Data for the mec2-1 strain (AID 157); details: S. cerevisiae mec2-1 strain, active compounds read high
How it was run: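 Each compound was tested on mec2-1 yeast, a strain altered in DNA damage repair or cell cycle control. Growth inhibition is reported relative to vehicle.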

[6] = NCI Yeast Anticancer Drug Screen. Data for the rad14 strain (AID 159);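 also: 0% = growth of vehicle-treated control cultures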; details: S. cerevisiae rad14 strain growth inhibition, active compounds read high
How it was run: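 Growth inhibition vs vehicle controls; genetically altered yeast strain (DNA damage repair defect) treated with test compounds.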

[7] = NCI Yeast Anticancer Drug Screen. Data for the sgs1 mgt1 strain (AID 161);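 also: 0% = growth of cultures given vehicle only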; details: S. cerevisiae sgs1 mgt1 strain, active compounds read high
How it was run: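 Test agents were incubated with a DNA-repair-mutant yeast strain. Growth was then read and compared against vehicle-treated controls.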

[8] = NCI Yeast Anticancer Drug Screen. Data for the CLN2oe strain (AID 163);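 also: 0% = growth of vehicle-only control cultures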; details: S. cerevisiae CLN2oe strain, active compounds read high
How it was run: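 First, the altered yeast strain was treated with each compound; second, its growth was measured; finally, inhibition was derived by comparison with vehicle controls.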

[9] = NCI Yeast Anticancer Drug Screen. Data for the cln2 rad14 strain (AID 165);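 also: 0% = growth equal to vehicle treated cultures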; details: S. cerevisiae cln2 rad14 strain, active compounds read high
How it was run: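 Test compounds were added to cln2 rad14 yeast cultures; inhibition of growth was then determined by comparison with vehicle treatment.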

[10] = NCI Yeast Anticancer Drug Screen. Data for the bub3 strain (AID 167); details: S. cerevisiae bub3 mutant strain, active compounds read high
How it was run: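 Readout: yeast growth inhibition, expressed relative to vehicle-only wells. The test organism is a mutant strain from a panel with lesions in DNA repair or checkpoint genes.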

[11] = NCI Yeast Anticancer Drug Screen. Data for the wt2 strain (AID 169);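 also: 0% = growth of vehicle-treated yeast cultures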; details: S. cerevisiae wt2 strain growth inhibition, active compounds read high
How it was run: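 The panel's yeast strains carry defined changes in DNA repair or cell cycle genes. Each strain is grown with compound, and growth loss is scored relative to vehicle.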

[12] = NCI Yeast Anticancer Drug Screen. Data for the mlh1 strain (AID 171);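 also: 0% = growth of vehicle-treated control cultures of the same strain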; details: S. cerevisiae mlh1 strain growth inhibition, active compounds read high
How it was run: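 Inhibition values reflect reduced yeast growth in the presence of compound, referenced to vehicle controls, using a strain chosen for its alteration in DNA repair or cell cycle control.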

[13] = NCI Yeast Anticancer Drug Screen. Data for the sgs1 strain (AID 173);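 also: 0% = growth of vehicle-only control cultures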; details: S. cerevisiae sgs1 mutant, active compounds read high
How it was run: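 Vehicle-treated cultures served as reference for growth inhibition of a yeast strain altered in DNA damage repair or cell cycle control after compound exposure.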

[14] = NCI Yeast Anticancer Drug Screen. Data for the mlh1 rad18 strain (AID 175); details: S. cerevisiae mlh1 rad18 strain growth inhibition, active compounds read high
How it was run: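 Inhibition values reflect reduced growth of mutant yeast versus vehicle-treated controls following compound exposure; the mutations affect DNA damage repair.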

[15] = NCI Yeast Anticancer Drug Screen. Data for the rad18 strain (AID 177); details: S. cerevisiae rad18 mutant growth inhibition, active compounds read high
How it was run: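 Steps: expose repair-mutant yeast to compound; measure growth; express as inhibition relative to vehicle control.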

[16] = NCI Yeast Anticancer Drug Screen. Data for the rad52 strain (AID 147);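 also: 0% = growth of vehicle-treated control cultures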; details: S. cerevisiae rad52 mutant growth inhibition, active compounds read high
How it was run: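 Inhibition of yeast growth, referenced to vehicle controls, was the measured output for a strain with defective DNA damage repair.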

[17] = at 5.0 µM (retest, dose inferred, filed as 0.5)
[18] = at 50.0 µM (retest, dose inferred, filed as 5.0)

Measured: growth inhibition

O=c1c(Br)cc2c(-c3ccccc3)c3cc(Br)c(O)c(Br)c3oc-2c1Br
active: [4]; at 11.0 µM 89% | [4]; at 33.0 µM 87% | [4]; at 50.0 µM 80.8% | [4]; at 100.0 µM 80% | [5]; at 50.0 µM 78.4% | [10]; at 11.0 µM 76% | [10]; at 33.0 µM 92% | [10]; at 100.0 µM 79% | [14]; at 50.0 µM 83.4%
inactive: [1]; at 1.2 µM -1% | [1]; at 3.7 µM 11% | [1]; at 11.0 µM 9% | [1]; at 33.0 µM 0% | [1]; at 100.0 µM -4% | [2]; at 1.2 µM 1% | [2]; at 3.7 µM 23% | [2]; at 11.0 µM 38% | [2]; at 33.0 µM 57% | [2]; at 100.0 µM 39% | [3]; at 1.2 µM 0% | [3]; at 3.7 µM -2% | [3]; at 11.0 µM 9% | [3]; at 33.0 µM 28% | [3]; at 100.0 µM 23% | [4]; at 1.2 µM -54% | [4]; at 3.7 µM 24% | [4]; [17] 22% | [4]; [18] 13% | [5]; at 1.2 µM 1% | [5]; at 3.7 µM 4% | [5]; [17] 54% | [5]; at 11.0 µM -1% | [5]; at 33.0 µM -3% | [5]; [18] 28% | [5]; at 100.0 µM -1% | [6]; at 1.2 µM 2% | [6]; at 3.7 µM 17% | [6]; at 11.0 µM 31% | [6]; at 33.0 µM 22% | [6]; at 100.0 µM -4% | [7]; [17] 16% | [7]; [18] 7% | [7]; at 50.0 µM 61.3% | [8]; at 1.2 µM 3% | [8]; at 3.7 µM 5% | [8]; at 11.0 µM 9% | [8]; at 33.0 µM 23% | [8]; at 100.0 µM 15% | [9]; [17] 28% | [9]; [18] 12% | [9]; at 50.0 µM 55% | [10]; at 1.2 µM -4% | [10]; at 3.7 µM 4% | [10]; [17] 6% | [10]; [18] -6% | [10]; at 50.0 µM 54.2% | [11]; at 1.2 µM 10% | [11]; at 3.7 µM 17% | [11]; at 11.0 µM 21% | [11]; at 33.0 µM 18% | [11]; at 100.0 µM 6% | [12]; at 1.2 µM 0% | [12]; at 3.7 µM -29% | [12]; at 11.0 µM 12% | [12]; at 33.0 µM 18% | [12]; at 100.0 µM 25% | [13]; at 1.2 µM 0% | [13]; at 3.7 µM 8% | [13]; at 11.0 µM 26% | [13]; at 33.0 µM 22% | [13]; at 100.0 µM 13% | [14]; [17] 67% | [14]; [18] 58% | [15]; at 1.2 µM -8% | [15]; at 3.7 µM 9% | [15]; at 11.0 µM 1% | [15]; at 33.0 µM -2% | [15]; at 100.0 µM -10%

OC(c1ccc(Br)cc1)(c1cccs1)C1CC1 (stereo not drawn)
active: [16]; at 33.0 µM 92% | [16]; at 100.0 µM 87% | [1]; at 33.0 µM 97% | [1]; at 100.0 µM 96% | [2]; at 100.0 µM 91% | [4]; at 33.0 µM 94% | [4]; [18] 100% | [4]; at 50.0 µM 91.2% | [4]; at 100.0 µM 94% | [5]; at 33.0 µM 99% | [5]; [18] 100% | [5]; at 50.0 µM 93.2% | [5]; at 100.0 µM 97% | [6]; at 33.0 µM 97% | [6]; at 100.0 µM 97% | [7]; [18] 99% | [8]; at 33.0 µM 96% | [8]; at 100.0 µM 96% | [9]; [18] 99% | [10]; at 33.0 µM 94% | [10]; [18] 100% | [10]; at 100.0 µM 93% | [11]; at 33.0 µM 97% | [11]; at 100.0 µM 96% | [12]; at 33.0 µM 96% | [12]; at 100.0 µM 95% | [13]; at 33.0 µM 95% | [13]; at 100.0 µM 95% | [14]; [18] 100% | [14]; at 50.0 µM 92% | [15]; at 33.0 µM 94% | [15]; at 100.0 µM 91%
inactive: [16]; at 1.2 µM 13% | [16]; at 3.7 µM 21% | [16]; at 11.0 µM 57% | [1]; at 1.2 µM -19% | [1]; at 3.7 µM 3% | [1]; at 11.0 µM 17% | [2]; at 1.2 µM 3% | [2]; at 3.7 µM 35% | [2]; at 11.0 µM 27% | [2]; at 33.0 µM 17% | [4]; at 1.2 µM 3% | [4]; at 3.7 µM 21% | [4]; [17] 57% | [4]; at 11.0 µM 56% | [5]; at 1.2 µM 18% | [5]; at 3.7 µM 22% | [5]; [17] 61% | [5]; at 11.0 µM 53% | [6]; at 1.2 µM 5% | [6]; at 3.7 µM 13% | [6]; at 11.0 µM 27% | [7]; [17] -7% | [8]; at 1.2 µM 6% | [8]; at 3.7 µM 2% | [8]; at 11.0 µM 26% | [9]; [17] 45% | [10]; at 1.2 µM 38% | [10]; at 3.7 µM 48% | [10]; [17] 48% | [10]; at 11.0 µM 62% | [11]; at 1.2 µM -12% | [11]; at 3.7 µM 8% | [11]; at 11.0 µM 31% | [12]; at 1.2 µM -15% | [12]; at 3.7 µM 4% | [12]; at 11.0 µM 38% | [13]; at 1.2 µM 17% | [13]; at 3.7 µM 29% | [13]; at 11.0 µM 57% | [14]; [17] 46% | [15]; at 1.2 µM 1% | [15]; at 3.7 µM 24% | [15]; at 11.0 µM 54%
